# Assay outcomes (PubChem)
# Cruzain Triton = cruzain (T. cruzi) inhibition with detergent; P25779; purified cruzain, Z-FR-AMC fluorescence, 0.01% Triton; Potency, µM, actives largely listed as inhibitors; hit rate 0.43% among 200,000; further: nearly all actives have a fitted effect of over 40% in size
# Target sequence (P25779 123-467 limits assumed): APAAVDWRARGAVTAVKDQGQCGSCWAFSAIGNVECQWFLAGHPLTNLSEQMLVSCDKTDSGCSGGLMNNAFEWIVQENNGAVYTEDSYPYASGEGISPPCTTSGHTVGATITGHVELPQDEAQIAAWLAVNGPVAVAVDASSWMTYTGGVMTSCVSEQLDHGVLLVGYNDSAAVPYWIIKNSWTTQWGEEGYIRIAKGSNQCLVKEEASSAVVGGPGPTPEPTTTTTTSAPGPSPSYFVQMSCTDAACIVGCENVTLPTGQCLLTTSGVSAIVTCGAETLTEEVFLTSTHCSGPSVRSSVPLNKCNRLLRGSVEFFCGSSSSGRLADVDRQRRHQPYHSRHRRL
#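 Compounds were screened in titration against cruzain (1.5 nM) with 0.01% Triton X-100 to counter colloidal aggregation. Activity was the AMC fluorescence increase over 60 s after adding 2 uM Z-FR-AMC at pH 5.5.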
# Cruzain noTriton = cruzain (T. cruzi) inhibition without detergent; purified cruzain, Z-FR-AMC fluorescence, no detergent; Potency, µM, usual class: inhibitors; hit rate 2.3% among 200,000; further: nearly all actives have a fitted effect of over 40% in size
#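 Purified cruzain at 1.5 nM, pre-incubated 15 min with compound at room temperature in 100 mM sodium acetate pH 5.5, 5 mM DTT, 0.00005% Triton X-100. Reaction started with 2 uM Z-FR-AMC; AMC fluorescence increase over 60 s gives rate.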
# Papain inh = blocks papain protease activity, flagging nonselective cruzain hits | shares compounds with Cruzain Triton | purified papain, Z-FR-AMC fluorescence cleavage | Potency, µM, actives largely listed as inhibitors | hit rate 41% among 410 | AID 2161; further: nearly all actives have a fitted effect of over 35% in size
# Target sequence (P00784 whole entry, looked up): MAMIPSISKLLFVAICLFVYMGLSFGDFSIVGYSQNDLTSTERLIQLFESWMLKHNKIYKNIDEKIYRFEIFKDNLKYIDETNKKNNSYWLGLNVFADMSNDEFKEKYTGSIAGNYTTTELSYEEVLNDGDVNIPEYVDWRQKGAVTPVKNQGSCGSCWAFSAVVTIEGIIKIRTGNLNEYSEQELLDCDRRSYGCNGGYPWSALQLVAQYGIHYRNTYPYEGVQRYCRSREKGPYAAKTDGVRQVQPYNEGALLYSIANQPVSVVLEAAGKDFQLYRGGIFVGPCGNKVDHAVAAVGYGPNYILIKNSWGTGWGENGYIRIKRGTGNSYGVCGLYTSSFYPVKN
# Hits are given with their value; - = inactive; ? = inconclusive; . = not tested or not shown. The list is not random: actives were taken first. Their share in the collection is about 2.6%. The call rests on the fitted dose curve; in most records, active means well fitted curve in the direction sought with a large enough effect; inconclusive means small, poorly fitted or top-dose-only effect, or another doubt; inactive means no such curve, though single readings can be large; an effect the other way counts as inactive or inconclusive.
SMILES,Cruzain Triton,Cruzain noTriton,Papain inh
CC(C)NC(=O)COC(=O)CNC(=O)C1CCCCC1,.,.,-
N#Cc1cc(C(=O)c2cc(Cl)ccc2O)cn(-c2ccccc2)c1=O,-,-,.
CCCCOc1ccc(NC(=O)CSc2ccc(C(=O)O)cn2)cc1,-,-,.
N#C/C(=C\c1cn(Cc2cccc(F)c2)c2ccccc12)C(=O)NCc1ccco1,-,-,.
Cc1cc(C)c2cc(CN(CCN3CCCC3)C(=O)Nc3ccc(F)cc3)c(=O)[nH]c2c1,-,?,.
CCOC(=O)CSc1nc(N)c(C#N)c(-c2ccc(OCC)cc2)c1C#N,-,-,.
CCOc1ccc2[nH]c(=O)c(CN(Cc3nnnn3Cc3ccco3)C3CCCCC3)cc2c1,6.31µM,10µM,-
CC(C)c1nc(N2CCN(C(=O)c3ccccc3)CC2)c(C#N)c2c1COC(C)(C)C2,-,-,.
Cc1ccc(C)c(NC(=O)Cn2c(-c3nonc3N)nc3ccccc32)c1,-,-,.
O=C(Nc1ccc(Cl)cc1)c1ccc2oc(=O)n(Cc3ccccc3)c2c1,-,-,.
O=C(NCCc1nc2ccccc2n1Cc1ccccc1F)c1ccc(F)cc1,3.16µM,-,-
CCCS(=O)(=O)NCCc1sc2nc(-c3ccc(F)cc3)nn2c1C,-,-,.
Cn1c(=O)c(-c2ccc(Cl)cc2)nc2cncnc21,-,-,.
CNC(=O)NC(=O)C(C)OC(=O)c1c2c(nc3ccccc13)/C(=C/c1cccs1)CC2 (configuration not stated),-,-,.
CNC(=O)c1ccc2nc(-c3cccc(C)c3)c(-c3cccc(C)c3)nc2c1,.,.,-
N#Cc1nc(Nc2cccc3ccccc23)nc(NC2CCCC2)n1,.,.,4.5µM
Cn1ncnc2c(=O)n(C)c(=O)nc1-2,1.3µM,1.3µM,-
Cc1cc(C(=O)OCC(=O)NC(C)(C)C)c2ccccc2n1,-,-,.
C=CCNc1ncnc2c1[nH]c1ccc(C)cc12,-,-,.
Cc1ccc(-c2nc3c(=O)n(C)c(=O)nc-3n(C)n2)cc1,.,.,-
COc1cccc(C(=O)N2CCc3c([nH]c4ccccc34)C2c2ccc(SC)cc2)c1 (configuration not stated),-,-,.
N#Cc1c(C(F)(F)F)cc(-c2cccs2)nc1SCc1ccc(F)cc1,-,-,.
O=C(CSc1n[nH]c(-c2ccccc2Cl)n1)NCCc1ccccc1,-,-,.
COc1cc2cc(CN(Cc3nnnn3Cc3ccco3)C3CCCCC3)c(=O)[nH]c2cc1OC,7.08µM,7.94µM,28.2µM
Cc1cc(=O)oc2cc(OCC(=O)N3CCOCC3)ccc12,8.91µM,-,14.1µM
SMILES,Cruzain Triton,Cruzain noTriton,Papain inh
CC(C)c1ccc(OCC(=O)Nc2c(C(=O)c3ccc(F)cc3)oc3ccccc23)cc1,-,-,.
O=C(CCc1ccccc1)N1CCc2c([nH]c3ccccc23)C1c1ccc(Cl)cc1 (configuration not stated),-,?,.
CCc1ccc2occ(CC(=O)Nc3c(C(=O)Nc4ccc(OC)cc4)oc4ccccc34)c2c1,-,-,.
CC(=O)N/N=C/c1cc(C)n(-c2ccc(Br)cc2)c1C,-,-,.
COc1ccc(C(=O)C(C)OC(=O)CNC(=O)C2CCCCC2)cc1 (configuration not stated),.,.,11µM
N#Cc1c(-c2ccccc2)cc(-c2ccco2)c(C#N)c1N,-,-,-
Cc1cc(C)cc(NC(=O)CSc2oc(-c3cccs3)nc2S(=O)(=O)c2ccccc2)c1,-,-,.
CCc1ccccc1NC(=O)c1cc2c(Cl)nc3ccccc3c2s1,-,-,.
O=C(c1ccc2c(c1)N(Cc1cccc(Cl)c1)C(=O)c1ccccc1S2)N1CCOCC1,-,?,.
Cc1cccc(NC(=O)Cn2c(=O)n(CCCS(=O)(=O)C3CCCCC3)c(=O)c3ccccc32)c1,-,-,.
CC1CN(c2oc(-c3cccs3)nc2C#N)CC(C)O1 (configuration not stated),28.2µM,?,20µM
COc1ccc(CNC(=O)c2cc(=O)[nH]c3ccc(S(=O)(=O)N4CCCC4)cc23)c(OC)c1,-,-,.
N#Cc1sc2nc(-c3ccccc3)cc(-c3ccco3)c2c1N,-,-,.
COc1ccc(NC(=O)[C@H]2O[C@@H]3OC(C)(C)O[C@@H]3[C@H]3OC(C)(C)O[C@H]32)c(OC)c1,-,-,.
CCOC(=O)c1ccc2c(c1)N(CC(=O)Nc1ccc(C)cc1C)C(=O)c1ccccc1S2,-,-,.
O=C(NC1CC(=O)N(c2cccc(F)c2)C1)C1CCCC1 (configuration not stated),-,-,.
Cc1cccc(Oc2sc(C(=O)c3ccccc3)c(N)c2C#N)c1C,-,?,.
CO[C@H]1C=CO[C@]2(C)Oc3c(C)c(O)c4c(O)c(c5c(c4c3C2=O)NC2(CCN(CC(C)C)CC2)N=5)=NC(=O)C(C)=CC=C[C@@H](C)[C@@H](O)[C@@H](C)[C@@H](O)[C@@H](C)[C@@H](OC(C)=O)[C@@H]1C,-,-,.
COc1cc(OC)c(NC(=O)C(NS(=O)(=O)c2cccc3nsnc23)c2ccccc2)cc1Cl (configuration not stated),-,?,.
O=C(CNC(=O)C1CCCCC1)OCC(=O)c1ccc(Br)cc1,.,.,-
CCOc1ccc(C2C(C(=O)Nc3ccc(OC)cc3)=C(C)Nc3nc(SCc4ccc(Cl)cc4)nn32)cc1 (configuration not stated),-,-,.
Cc1ccccc1-c1nc2c(=O)n(C)c(=O)nc-2n(C)n1,.,.,-
COc1ccc(-n2cc(-c3ccccc3)c3c(NC4CCCC4)ncnc32)cc1,-,-,.
Nc1nc(NCC2CCC(CNS(=O)(=O)c3cccc4ccccc34)CC2)nc2ccccc12 (configuration not stated),-,?,.
O=C(N/N=C/CCc1ccccc1)c1ccc(CN2c3cccc4cccc(c34)S2(=O)=O)cc1,-,?,.
SMILES,Cruzain Triton,Cruzain noTriton,Papain inh
Cc1nn(CCC(=O)Nc2ccccc2Br)c(=O)c2nn(-c3ccccc3)c(C)c12,-,-,.
CCN(Cc1ccccc1)c1nc2c(S(=O)(=O)c3ccccc3)nnn2c2ccc(Cl)cc12,-,?,31.6µM
COc1ccccc1Nc1nc(-c2ccccc2Cl)c2cc(Br)ccc2n1,-,-,.
CC(C)NC(=O)N1CCC2(CC1)CCN(S(C)(=O)=O)CC2,-,-,.
O=C(NCCCN1CCN(c2ccc(F)cc2)CC1)c1sc2ncccc2c1-n1cccc1,-,-,.
CC1=CC(=O)C=C(C)C1=NOC(=O)/C=C\c1ccccc1,-,-,.
C=CCn1c(SCC(=O)Nc2cc3oc4ccccc4c3cc2OC)nnc1-c1cnccn1,-,?,-
Cc1nn(-c2ccc(N3CCCC3)nn2)c(C)c1CCC(=O)Nc1ccc(F)cc1F,-,-,.
COc1ccc2nc(N/C(N)=N/C(=S)Nc3cccc(C)c3)nc(C)c2c1,-,?,.
COc1ccc(CCNC(=O)c2ccc3nc(Cc4ccccc4)oc3c2)cc1OC,-,?,.
COc1ccc(/C=N/N2C(=O)c3ccccc3C2=O)cc1,-,-,.
Cc1ccccc1NC(=O)CSc1nc2c(oc3ccccc32)c(=O)n1Cc1ccco1,-,-,.
O=C(Nc1c(Cl)cccc1Cl)c1ccc(-c2ccccc2)cc1,-,-,.
CCc1cccc(C)c1NC(=O)CN(C)S(=O)(=O)c1cccc2nsnc12,-,-,.
CC(C)(C)NC(=O)COC(=O)CNC(=O)C1CCCCC1,.,.,-
N#CC(C#N)=NNc1cccc(Cl)c1,11.2µM,12.6µM,28.2µM
Cc1cn2c(=O)cc(COC(=O)c3ccc(NC(=O)c4ccccc4C)cc3)nc2s1,-,-,.
COC(=O)c1ccccc1NC(=O)CSc1nc2ccsc2c(=O)n1CCC(C)C,-,-,.
CCN(CCO)c1nc(SC)nc2c1sc1nc(-c3ccco3)c3c(c12)CCC3,8.9µM,6.3µM,13µM
CCCN(CCC)c1nc(C#N)nc(N(CCC)CCC)n1,.,.,2.51µM
Cc1ccc(CNC(=O)C2CCN(C(=O)c3ccc(-n4ccc5ccccc54)s3)CC2)cc1,-,-,.
Cc1ccc(CNC(=O)c2c(-c3ccc(Br)cc3)noc2C)o1,-,-,.
O=C(Nc1ccc(Br)cc1)c1ccc(F)c(S(=O)(=O)N2CCCc3ccccc32)c1,-,?,.
